Reference: PubChem BioAssay (Tox21)
Results filed as inconclusive are left out. A number with no mark means an inactive call. Unless noted, the call rests on the fitted dose curve; in most records, active means well fitted cell-killing curve with a large enough effect in the repeat runs; inconclusive means weak or mixed curves, or effect the other way; inactive means no such curve, though single readings can be large or run the other way.

Test: qHTS assay for small molecule activators of the heat shock response signaling pathway - cell viability counter screen (AID 743209); further: nearly all actives have a fitted effect of over 50% in size
Settings: HSE-bla HeLa viability, CellTiter-Glo luminescence, 5 h; series mostly up to 62.6 µM; activity change, negative = cytotoxicity: at the top concentration
Outline: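 Same-well multiplex: after 2.5 h room-temperature incubation with LiveBLAzer B/G substrate and fluorescence reading, CellTiter-Glo reagent was added to HSE-bla HeLa cells that had received compound for 5 h at 37 C; luminescence read after 30 min.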
On the % scale 0 is the no-effect control and ±100 the full control effect.

Compound	activity change, negative = cytotoxicity
CC(C)c1ccc2c(C(C)C)cc(C(C)C)c(S(=O)(=O)O)c2c1	-4.39% [at 81.1 µM]
Cc1cc(C)c(S(=O)(=O)O)cc1N=Nc1cc(S(=O)(=O)O)c2ccccc2c1O	6.2%
OCCC1CCCCN1 (centres undefined)	-4.3% [at 81.1 µM]
CC1(C)CCC(C)(C)c2cc(NC(=O)c3ccc(C(=O)O)cc3)ccc21	-3.19%
CC/C(=C\C(=N/O)C(N)=O)C(C)[N+](=O)[O-] (centres undefined)	8.51%
CC(=O)N(O)CCCCCNC(=O)CCC(=O)N(O)CCCCCNC(=O)CCC(=O)N(O)CCCCCN	-14.1%
Cl/C(=C\n1cncn1)c1ccc(Cl)cc1Cl	-8.28%
CC(C)CC=O	18.9%
CCCCCCCCCO	3.02%
CN(C)CCCOc1nn(Cc2ccccc2)c2ccccc12	-21.9%
CN1CCC(=C2c3ccccc3C=Cc3ccccc32)CC1	6.82%
CC1=CCC(C(C)C)C=C1 (centres undefined)	-1.09%
C#CCOC(=O)[C@@H](C)Oc1ccc(Oc2ncc(Cl)cc2F)cc1	1.95%
O=C(Nc1ccccc1)OCC(CN1CCCCC1)OC(=O)Nc1ccccc1 (centres undefined)	12.8%
CCOC(=O)C1=NN(c2ccccc2)C(=O)C1	9.79%
CCCCCCOC(=O)CCC	-0.688%
CCCCCc1ccc(N)cc1	-10.7%
CN1CCN(C2=Nc3ccccc3Sc3ccc(Cl)cc32)CC1	-16.8%
O=C(CCN1CCN2CCCC2C1)N1c2ccccc2Sc2ccc(Cl)cc21 (centres undefined)	18.5% [at 29.1 µM]
CCN(CC)CCc1nc(-c2ccccc2)no1	6.45%
COCCO	6.34%
CCCCCOC(=O)COc1cc(N2C(=O)C3=C(CCCC3)C2=O)c(F)cc1Cl	2.47%
O=C(O)Cc1sc(-c2ccccc2)nc1-c1ccc(Cl)cc1	0.501%
C[C@H](CCC(=O)O)[C@H]1CC[C@H]2[C@@H]3[C@H](O)C[C@@H]4C[C@H](O)CC[C@]4(C)[C@H]3CC[C@]12C	-6.18%
CC(C)CCCCCCOC(=O)c1ccc(C(=O)OCCCCCCC(C)C)c(C(=O)OCCCCCCC(C)C)c1	-4.53%
Cc1ccc2c(ccc3ccccc32)c1	-4.06% [at 81.1 µM]
CCCCOC(=O)/C=C\C(=O)OCCCC	0.656% [at 81.1 µM]
CN(C)CCCNCCCN	1.58%
CC(=O)[C@@]1(O)CC[C@H]2[C@@H]3C[C@H](C)C4=CC(=O)CC[C@]4(C)[C@H]3CC[C@@]21C	-2.56%
CC(C)(C)C(=O)OCOP(=O)(COCCn1cnc2c(N)ncnc21)OCOC(=O)C(C)(C)C	8.01%

Test: qHTS assay for small molecule activators of the heat shock response signaling pathway (AID 743210; active means well fitted activation curve with a large enough effect in the signal ratio in the repeat runs, with a control signal flat, not every such curve was filed as active; the % refers to the signal ratio)
Settings: HeLa HSE-bla reporter, beta-lactamase ratio, 5 h; series mostly up to 62.6 µM; activation: at the top concentration
Outline: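 Heat shock element–beta-lactamase HeLa reporter cells; qHTS with compounds for 5 h at 37 C; detection by FRET substrate fluorescence after 2.5 h at RT.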

Compound	activation
CC(C)c1ccc2c(C(C)C)cc(C(C)C)c(S(=O)(=O)O)c2c1	-0.0731% [at 81.1 µM]
Cc1cc(C)c(S(=O)(=O)O)cc1N=Nc1cc(S(=O)(=O)O)c2ccccc2c1O	-1.26%
OCCC1CCCCN1 (centres undefined)	2.4% [at 81.1 µM]
CC(=O)N(O)CCCCCNC(=O)CCC(=O)N(O)CCCCCNC(=O)CCC(=O)N(O)CCCCCN	-2.34%
Cl/C(=C\n1cncn1)c1ccc(Cl)cc1Cl	-0.146%
CC(C)CC=O	-0.524%
CCCCCCCCCO	-0.303%
CN(C)CCCOc1nn(Cc2ccccc2)c2ccccc12	-0.0395%
FC(F)(F)C(F)(F)C(F)(F)C(F)(F)C(F)(F)C(F)(F)CCI	-0.694%
CN1CCC(=C2c3ccccc3C=Cc3ccccc32)CC1	1.35%
O=C(Cl)c1c(Cl)cccc1Cl	-1.05% [at 81.1 µM]
CC(=O)CC(=O)c1ccccc1	7.75% [at 81.1 µM]
CC(=O)O[C@@H]1C(=O)O[C@@H]2[C@H]1OC(=O)[C@@H]2OC(C)=O	2.42%
CC1=CCC(C(C)C)C=C1 (centres undefined)	1.63%
O=C(Nc1ccccc1)OCC(CN1CCCCC1)OC(=O)Nc1ccccc1 (centres undefined)	0.482%
CCOC(=O)C1=NN(c2ccccc2)C(=O)C1	0.657%
CCCCCCOC(=O)CCC	-0.118%

Compound	activation
CCCCCc1ccc(N)cc1	2.96%
CN1CCN(C2=Nc3ccccc3Sc3ccc(Cl)cc32)CC1	-1.37%
O=C(CCN1CCN2CCCC2C1)N1c2ccccc2Sc2ccc(Cl)cc21 (centres undefined)	-0.916% [at 29.1 µM]
CCN(CC)CCc1nc(-c2ccccc2)no1	-0.0743%
COCCO	-1.05%
CCCCCOC(=O)COc1cc(N2C(=O)C3=C(CCCC3)C2=O)c(F)cc1Cl	7.16%
O=C(O)Cc1sc(-c2ccccc2)nc1-c1ccc(Cl)cc1	-0.272%
C[C@H](CCC(=O)O)[C@H]1CC[C@H]2[C@@H]3[C@H](O)C[C@@H]4C[C@H](O)CC[C@]4(C)[C@H]3CC[C@]12C	-0.0043%
CN(C(=O)CCCOc1ccc2[nH]c(=O)ccc2c1)C1CCCCC1	0.623%
CN(c1nccc(=O)[nH]1)C1CCN(c2nc3ccccc3n2Cc2ccc(F)cc2)CC1	-1.07%
CC(C)CCCCCCOC(=O)c1ccc(C(=O)OCCCCCCC(C)C)c(C(=O)OCCCCCCC(C)C)c1	-1.12%
Cc1ccc2c(ccc3ccccc32)c1	-0.586% [at 81.1 µM]
CN(C)CCCNCCCN	-0.0992%
OC(CCN1CCCCC1)(c1ccccc1)C1CCCCC1 (centres undefined)	-0.707%
CC(=O)[C@@]1(O)CC[C@H]2[C@@H]3C[C@H](C)C4=CC(=O)CC[C@]4(C)[C@H]3CC[C@@]21C	0.225%
CC(C)(C)C(=O)OCOP(=O)(COCCn1cnc2c(N)ncnc21)OCOC(=O)C(C)(C)C	0.179%
N#Cc1c(F)cccc1F	-0.296%
